We go through 65 compounds from PubChem BioAssay AID651661 (Broad Institute, 2012).

SMILES strings stand for the structures. Screen size: about 350,000 compounds; about 2,300 (0.66%) were called active. The full list was thinned out, with actives kept by preference. Values without a mark were called inactive.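 How the source made its calls: active means mean inhibition of at least 50% after viability correction, with every replicate also passing that limit; inconclusive means mean reaches 50% but only one of two replicates passes; inactive means the rest.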

In general, inhibition refers to the change of the read-out against control, counted positive when it falls.

A short description of this assay: blockers of EWS/Fli transcriptional output – A673 cells, NR0B1 luciferase, luminescence, MLPCN library, primary screen (AID 651661).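 Further: firefly luciferase signal divided by Alamar Blue viability fluorescence both relative to DMSO.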 To be noted: A673 NR0B1-luciferase reporter, viability-normalised; at 12.6 µM; active compounds read high. On the technique in general: Reporter assays use an easily measured gene product as a stand-in for the process of interest.
As to `C[C@@H]1CN([C@H](C)CO)C(=O)Cc2cc(NC(=O)Nc3ccccc3)ccc2O[C@H]1CN(C)Cc1ccc(Cl)c(Cl)c1`, the inhibition is 9.7%.

As to `COc1ccc(-c2nc(CCNC(=O)c3ccc(Br)o3)cs2)cc1`, the inhibition is -1.15%.

`COC(=O)C1=C(C)N(Cc2ccc(C(F)(F)F)cc2)C(=NCc2ccc(C(F)(F)F)cc2)NC1c1cccc(Cl)c1` (stereo not given): the inhibition is 55.4% (active).

As for `COc1ccccc1S(=O)(=O)N[C@@H]1CC[C@H](CCn2cc(C3CCCC3)nn2)O[C@H]1CO`, the inhibition was -6.51%.

In the case of `CC(=O)N(CN1C(=O)C2C3C=CC(C3)C2C1=O)c1cccc(Cl)c1` (stereo not given), the inhibition was -2.77%.

For `C[C@@H]1CCCCO[C@@H](CN(C)C(=O)NC2CCCCC2)[C@@H](C)CN([C@H](C)CO)C(=O)c2cc(NC(=O)CCCCCC(=O)Nc3ccccc3N)ccc2O1`, the inhibition is -0.378%.

Take `CC1(C(=O)NCc2ccc(F)c(F)c2)Cc2c(-c3ccc4c(c3)OCO4)ccnc2O1` (stereo not given): the inhibition was 60.1% (active).

Take `O=C(Nc1ccncc1)c1cc(-c2ccccn2)nc2ccc(Br)cc12`: the inhibition is 17%.

On to `COc1ccc(-c2cnc3c(c2)C(=O)N([C@@H](C)CO)C[C@H](C)[C@@H](CN(C)C(=O)C2CC2)O3)cc1`, for which the inhibition is -4.94%.

As for `CC(C)NC(=O)N(C)C[C@H]1Oc2ccc(NC(=O)CCCCCC(=O)Nc3ccccc3N)cc2CC(=O)N([C@@H](C)CO)C[C@H]1C`, the inhibition was -5.03%.

In the case of `CCOC(=O)c1c(C)[nH]c2c1-c1ccccc1C(=O)C2=O`, the inhibition was 75.3% (active).

Regarding `C[C@H](CO)N1C[C@H](C)[C@@H](CN(C)C(=O)Nc2ccc(F)cc2)OCCCC[C@H](C)Oc2ccc(NC(=O)c3ccncc3)cc2C1=O`, the inhibition was -7.08%.

For the compound `COc1cccc(NC(=O)C[C@H]2CC[C@@H]3[C@H](COc4ccc(NC(C)=O)cc4C(=O)N3C)O2)c1`, the inhibition was -0.492%.

`Cc1ccc(C(=O)Nc2nc3ccc(Cl)cc3s2)o1`: the inhibition is -92.8%.

Consider `C[C@@H]1CN([C@@H](C)CO)C(=O)c2cc(NS(=O)(=O)c3ccccc3)ccc2O[C@@H]1CN(C)Cc1ccc(C(=O)Nc2ccccc2N)cc1`, for which the inhibition is 57.5% (active).

Take `O=C(CCc1ccccc1Cl)Nc1ccc(S(=O)(=O)Nc2nccs2)cc1`: the inhibition was 8.82%.

For the compound `Cc1noc(C)c1NC(=O)Nc1ccc2c(c1)CC(=O)N([C@H](C)CO)C[C@@H](C)[C@@H](CN(C)Cc1ccc(C(F)(F)F)cc1)O2`, the inhibition was 7.38%.

`CC(C)OC(=O)N(C)C[C@@H]1OCc2ccccc2-c2c(n(C)c3ccccc23)C(=O)N([C@H](C)CO)C[C@H]1C`: the inhibition is 8.3%.

For `CCC(=O)Nc1ccc(Nc2nc(Cl)nc(Nc3ccc(NC(=O)CC)cc3)n2)cc1`, the inhibition was 7.36%.

Take `COc1ccc2c3c(n(C)c2c1)[C@@H](CO)N(CC1CC1)CC31CCN(C(=O)c2ccc3c(c2)OCO3)CC1`: the inhibition is 17.4%.

Consider `COc1cccc(-n2c(=S)[nH]c3c(oc4ccccc43)c2=O)c1`, for which the inhibition was -11.6%.

As to `CO[C@H]1CN(C)C(=O)c2ccc(NC(C)=O)cc2OC[C@H](C)N(C(=O)Cc2ccccn2)C[C@@H]1C`, the inhibition is -1.41%.

Consider `C[C@@H]1CN([C@@H](C)CO)C(=O)CCCn2cc(nn2)CO[C@@H]1CN(C)Cc1cccc(O)c1`, for which the inhibition was 8.82%.

Turning to `COc1ccc(CNS(=O)(=O)c2cc(-c3cc(C)no3)ccc2C(C)C)cc1`, the inhibition was 55.5% (active).

In the case of `COCC(=O)Nc1ccc2c(c1)OC[C@H](C)N(Cc1ccccc1)C[C@H](C)[C@@H](OC)CN(C)C2=O`, the inhibition is 20.9%.

As for `Cc1nc(N2[C@H](CO)[C@H](c3ccccc3)[C@H]2CNCC2CCCCC2)sc1C`, the inhibition is -4.86%.

Take `CCCc1cc(=O)[nH]c(SCC(=O)N2C(C)CCCC2C)n1` (stereo not given): the inhibition was -0.113%.

`CCOC(=O)CN/C=C(\C#N)c1ccc(F)cc1`: the inhibition is -7.7%.

On to `C[C@H](CO)N1C[C@H](C)[C@H](CN(C)CC2CCCCC2)Oc2ccc(NC(=O)CCCCCC(=O)Nc3ccccc3N)cc2CC1=O`, for which the inhibition is 51.8% (active).

On to `C[C@@H]1CCCCO[C@@H](CN(C)Cc2ccc3c(c2)OCO3)[C@@H](C)CN([C@@H](C)CO)C(=O)c2cc(NC(=O)Nc3ccccc3)ccc2O1`, for which the inhibition was -8.42%.

Regarding `Oc1c(Cl)cc(Cl)c(Cl)c1Cc1c(O)c(Cl)cc(Cl)c1Cl`, the inhibition was 50.1% (active).

Turning to `S=C(NCc1ccc2c(c1)OCO2)NCc1ccco1`, the inhibition is -23.2%.

As to `CCn1c(C(O)c2cc(OC)ccc2OC)nc2ccccc21` (stereo not given), the inhibition is -24.1%.

With `C[C@H](CO)N1C[C@H](C)[C@@H](CN(C)Cc2ccc(-c3ccccc3)cc2)Oc2ccc(NC(=O)CCCN(C)C)cc2CC1=O`, the inhibition is 4.89%.

As for `O=[N+]([O-])/C=C/c1ccc2c(ccn2Cc2ccccc2)c1`, the inhibition was 68.6% (active).

Turning to `COCC(=O)Nc1ccc2c(c1)OC[C@H](C)NC[C@H](C)[C@H](OC)CN(C)C2=O`, the inhibition was -2.88%.

As to `N#C[C@@H]1[C@@H](c2ccc(C#Cc3cccc(F)c3)cc2)[C@H](CO)N1C(=O)C1CCOCC1`, the inhibition is -36%.

`CCCNC(=O)c1c(Cl)cnn1-c1ccc(C)cc1`: the inhibition is -130%.

Regarding `CC(C)CN(C[C@@H]1N[C@@H](CO)[C@H]1c1ccccc1)C(=O)CN(C)C`, the inhibition is 4.89%.

Turning to `CCOc1ccccc1N1CCN(C(=O)c2ccc3[nH]c(C)c(C)c3c2)CC1`, the inhibition was 55.9% (active).

For the compound `COc1ccc(S(=O)(=O)N2CCCCN3[C@H](C2)[C@H](c2ccc(C4=CCCC4)cc2)[C@@H]3CO)cc1`, the inhibition was -9.53%.

Consider `CN1c2ccc(-c3cccc(F)c3)cc2[C@H]2[C@H](CCN2C(=O)c2cccc(F)c2)[C@H]1CO`, for which the inhibition was -3.71%.

Consider `CC(=O)N(C)C[C@@H]1Oc2ncc(C#Cc3ccc(F)cc3)cc2C(=O)N([C@H](C)CO)C[C@@H]1C`, for which the inhibition was -7.39%.

`C[C@H]1CCCCO[C@H](CN(C)CC2CCCCC2)[C@@H](C)CN([C@@H](C)CO)C(=O)c2cc(NS(=O)(=O)c3ccc(Cl)cc3)ccc2O1`: the inhibition was 61.5% (active).

Consider `CCS(=O)(=O)Nc1ccc2c(c1)C(=O)N(C)[C@H]1CC[C@H](CC(=O)Nc3ccccc3)O[C@@H]1CO2`, for which the inhibition was -5.08%.

For `CCCNC(=O)[C@H]1[C@H](CO)[C@H]2Cn3c(cccc3=O)[C@H]2N1Cc1ccccc1Cl`, the inhibition was -2.68%.

In the case of `CN(C)CC#Cc1ccc([C@@H]2[C@H](CO)N3CCCCN(C(=O)Nc4ccc(F)cc4)C[C@@H]23)cc1`, the inhibition is -2.85%.

As for `O=C(NC1CCCC1)N1CC(=O)N2[C@H](C1)[C@H](c1ccc(/C=C/c3ccccc3)cc1)[C@@H]2CO`, the inhibition was 3.76%.

In the case of `C[C@H](O)C#Cc1ccc2c(c1)O[C@@H](CN(C)CC1CCCC1)[C@H](C)CN([C@@H](C)CO)S2(=O)=O`, the inhibition was -1.43%.

As to `C[C@@H]1CN([C@H](C)CO)C(=O)c2cc(NC(=O)Nc3ccc(C(F)(F)F)cc3)ccc2O[C@@H](C)CCCCO[C@@H]1CN(C)Cc1ccc(C(F)(F)F)cc1`, the inhibition is -13.8%.

Regarding `Cc1ccc(C)c(S(=O)(=O)N2CCN(C(=O)Nc3ccccc3)CC2)c1`, the inhibition is 1.58%.

For the compound `C[C@H]1CN([C@@H](C)CO)C(=O)Cc2cc(NS(=O)(=O)c3ccccc3)ccc2O[C@H]1CN(C)Cc1ccc(C(=O)Nc2ccccc2N)cc1`, the inhibition is -7.96%.

For `CCC(=O)N(C)C[C@H]1Oc2cc(C#CCOC)ccc2S(=O)(=O)N([C@H](C)CO)C[C@H]1C`, the inhibition is -9.57%.

As for `CO[C@@H]1CN(C)C(=O)c2ccc(NC(=O)Nc3c(C)noc3C)cc2OC[C@@H](C)NC[C@H]1C`, the inhibition is 1.67%.

On to `CC(C)(C)OC(=O)N(Cc1ccccc1)Cc1ccc(OCc2cccc(NC(=O)c3ccccc3)c2)cc1`, for which the inhibition is 11.8%.

Consider `C[C@H]1CN([C@@H](C)CO)S(=O)(=O)c2ccc(C#Cc3ccncc3)cc2O[C@@H]1CN(C)C(=O)Nc1ccc2c(c1)OCO2`, for which the inhibition is 55.5% (active).

On to `CC1(C(=O)NCc2ccco2)Cc2c(-c3ccc4c(c3)OCO4)ccnc2O1` (stereo not given), for which the inhibition is 57.5% (active).

Take `C[C@@H]1CN([C@@H](C)CO)C(=O)Cc2cc(NC(=O)C3CCCCC3)ccc2O[C@@H]1CN(C)Cc1ccc(C(=O)Nc2ccccc2N)cc1`: the inhibition is 12.7%.

In the case of `COC(=O)C1=C(C)N(Cc2cccc(C(F)(F)F)c2)C(=NCc2ccccc2)NC1c1ccc(Cl)cc1` (stereo not given), the inhibition was 36.5%.

In the case of `CCS(=O)(=O)N1CCC2(CC1)CN[C@H](CO)c1c2c2ccc(OC)cc2n1C`, the inhibition was 8.2%.

In the case of `CN(C)c1ccc2c(c1)[C@@H]1C[C@@H](CC(=O)NCc3ccccn3)O[C@H](CO)[C@@H]1O2`, the inhibition was -4.51%.

As to `Cc1cccc(NS(=O)(=O)c2ccc(-c3cnc(C4CC4)o3)cc2)c1`, the inhibition is 53.1% (active).

For the compound `COCC#Cc1ccc(CC[C@H]2O[C@H]3CC[C@@H](CO)O[C@H]3C[C@H]2NC(=O)Nc2c(C)noc2C)cc1`, the inhibition is -3.3%.

Take `COc1ccc(-c2cc(NC=O)c3ncc(-c4cc(OC)c(OC)c(OC)c4)n3c2)c(OC)c1`: the inhibition is 52.4% (active).

`O=C(NCc1cccc(F)c1)[C@H]1[C@H](CO)[C@H]2Cn3c(cccc3=O)[C@@H]1N2`: the inhibition is -7.63%.
